Screening results from PubChem BioAssay.
Shown are actives, neighbours in structure and some others; about 19% of the full set was active somewhere.
HT1080 IDH1KD tx = qHTS for induction of synthetic lethality in tumor cells producing 2HG: qHTS for the HT-1080-IDH1KD cell line | HT-1080 IDH1 knockdown viability, ATP luminescence, 48 h | Potency, µM (top dose mostly 46.1 µM), without a hit: at the highest dose activity, negative = toxicity, hits mostly cytotoxic | 360,000 tested, 2% active;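 further: potency means the concentration at half of the fitted maximal effect; 0% = DMSO wells and -100% = cell-free medium wells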
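Using the IDH1-knockdown HT-1080 line run in the same batch and compound series as the NT line, viability after 48 h at 37 °C was determined by CellTiter-Glo luminescence and expressed as % activity.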
DT40 TDP1 no CPT = qHTS for Inhibitors of human tyrosyl-DNA phosphodiesterase 1 (TDP1): qHTS in cells in absence of CPT. DT40 Tdp1-/- hTDP1 cells, no CPT, ATP luminescence, 48 h. 420,000 tested, 15% active. AID 686978, 2013. Potency, µM (highest dose often 46.2 µM), without a hit: at the top dose activity change, negative = growth inhibition, usual class: inhibitors; further: potency means the concentration at half of the fitted maximal effect; nearly all actives have a fitted effect of over 55% in size
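Growth of hTDP1-complemented DT40 Tdp1-knockout cells is measured by ATP luminescence after at least 48 hr compound exposure at 37 °C, with DMSO substituting for the 20 nM CPT used in the parallel screen.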
IL-1B inflam inh = qHTS for Inhibitors of Inflammasome Signaling: IL-1-beta AlphaLISA Primary Screen. AID 743279, 2014. activity change, % at 57.5 µM. THP-1 LPS/ATP IL-1B secretion, AlphaLISA, 16 h; active compounds read low. 360,000 tested, 4.7% active; in the data active means activity change below about -50%; inconclusive means mostly about -30% to -49%
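THP-1 cells pretreated 1 hr with compounds (up to 57.5 uM final), then stimulated with LPS (250 ng/mL final) plus ATP (1.25 mM final); secreted IL-1B measured by AlphaLISA after 16 hr, decreased signal indicating inhibition.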
ELG1 repair inh = qHTS screen for small molecules that inhibit ELG1-dependent DNA repair in human embryonic kidney (HEK293T) cells expressing luciferase-tagged ELG1; HEK293T ELG1-luciferase reporter, luminescence, 16 h; DNA damage induced by 5-fluorouridine; Potency, µM (doses to about 46.1 µM), for inactives: at the top dose activity change, negative = inhibition, usual class: inhibitors; 330,000 tested, 2.3% active; AID 504467, 2011; further: potency means the concentration at half of the fitted maximal effect; nearly all actives have a fitted effect of over 55% in size
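Overnight (16 hr) co-exposure of 2,000 cells/well to 5-fluorouridine and compound at 37 °C preceded detection. Luciferase was quantified via ONE-Glo luminescence; loss of signal denotes inhibition.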
TDP1 cell CPT = qHTS for Inhibitors of human tyrosyl-DNA phosphodiesterase 1 (TDP1): qHTS in cells in presence of CPT; Potency, µM (series often up to 46.2 µM), without a hit: at the top dose activity change, negative = growth inhibition, actives largely listed as inhibitors; 420,000 tested, 12% active; AID 686979, 2013; chicken DT40 Tdp1-/-;hTDP1 cells + 20 nM CPT, ATP luminescence, 48 h; further: potency means the concentration at half of the fitted maximal effect; nearly all actives have a fitted effect of over 55% in size
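Chicken DT40 Tdp1-/- cells stably complemented with human TDP1 were seeded at 400 cells/well in medium containing 20 nM camptothecin, exposed to pin-transferred compounds, and grown at 37 °C for at least 48 hr. Viability was read as ATP luminescence.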
HT1080-NT tox = qHTS for induction of synthetic lethality in tumor cells producing 2HG: qHTS for the HT-1080-NT fibrosarcoma cell line | Potency, µM (highest dose often 46.1 µM), without a hit: top-dose activity, negative = less viability, actives largely listed as cytotoxic | HT-1080-NT fibrosarcoma viability, CellTiter-Glo ATP luminescence, 48 h | 360,000 tested, 1.6% active;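 further: NT is the 2HG producing partner of a matched IDH1 knockdown line; potency means the concentration at half of the fitted maximal effect; 0% = DMSO-treated cells and -100% = media-only wells without cells; nearly all actives have a fitted effect of over 55% in size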
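Read-out is CellTiter-Glo luminescence after 10 minutes at room temperature, following 48 hours' compound treatment of HT-1080-NT cells (750 cells/well, RPMI, 5% FBS, 37 degrees C).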
Active calls of the source: *; ? = inconclusive; · = not tested or not shown. Unless noted, the call rests on the fitted dose curve; in most records, active means well fitted curve in the direction sought with a large enough effect; inconclusive means small, poorly fitted or top-dose-only effect, or another doubt; inactive means no such curve, though single readings can be large; an effect the other way counts as inactive or inconclusive. Unless noted, on the % scale 0 is the no-effect control and ±100 the full control effect.

SMILES	HT1080 IDH1KD tx	DT40 TDP1 no CPT	IL-1B inflam inh	ELG1 repair inh	TDP1 cell CPT	HT1080-NT tox
Cc1onc(-c2ccccc2Cl)c1C(=O)OCC(=O)N1CCN(c2ccccc2)CC1	-8%	16µM*	15	-3%	?	7%
Cc1nc2ccc(NC(=O)c3cc(Cl)ccn3)cc2s1	13%	-23%	-4	?	-6%	20%
COc1cccc(NC(=O)CN(C)C(=O)c2cc(-c3ccccc3)nc3ccc(C)cc23)c1	-11%	10µM*	-5	·	13µM*	?
O=c1c2ccccc2ncn1Cc1ccco1	-24%	-7%	8	1%	-25%	-4%
Cn1cc(-c2nc3cnc(N4CCNCC4)nc3n(C)c2=O)c2ccccc21	·	5.8µM*	·	·	5.2µM*	·
CC1CC(C)CN(S(=O)(=O)c2ccc(NC(=O)C3CSC4(C)CCC(=O)N34)cc2)C1 (stereo not given)	-11%	?	?	-21%	23µM*	-1%
COc1ccc(-c2nnn3c2nc(NCCc2ccc(OC)c(OC)c2)c2ccccc23)cc1	·	9.2µM*	·	·	8.2µM*	·
Cn1cccc1C(=O)N1CCC2(CCN(Cc3ccncc3)CC2)CC1	·	-24%	·	·	8%	·
CC(O)CN=c1cc(-c2ccccc2)oc2ccc(Cl)cc12 (stereo not given)	?	16µM*	-72*	?	?	?
O=C(O)Cc1sc(N/N=C\c2ccncc2)nc1-c1ccccc1	1%	19%	?	4%	-2%	-4%
CCN(CC(=O)Nc1ccccc1C(F)(F)F)C(=O)CCOc1ccccc1C	2%	-54%	10	?	-36%	1%
Cc1c(Cl)cccc1NC(=S)NCC(c1cccnc1)N(C)C (stereo not given)	1%	-7%	-13	4%	-1%	1%
COc1ccccc1S(=O)(=O)Cc1ccc(C(=O)N2CCCC2)o1	3%	-7%	17	1%	2%	0%
O=C(COC(=O)/C=C/c1cccc(C(F)(F)F)c1)Nc1cccc(S(=O)(=O)NC2=NCCC2)c1	7%	-19%	-15	·	-13%	0%
Cc1cc(C(=O)CSc2nc3ccc(Cl)cc3[nH]2)c(C)n1Cc1ccco1	-17%	18µM*	12	·	21µM*	-12%
COCCN(C(=O)C1CC(=O)N(Cc2ccccc2)C1)c1nc(-c2ccc([N+](=O)[O-])cc2)cs1 (stereo not given)	-24%	21µM*	-16	?	16µM*	-17%
C[C@H](NC(=O)N1CCn2c1nc1ccccc12)C(=O)NC1CC1	14%	16%	4	15%	0%	6%
CNc1ccc(Br)cc(C(=O)/C=C/c2cccc(OC)c2OC)c1=O	5%	1%	-12	?	-13%	6%
COc1ccc(C(c2nnnn2Cc2ccccc2)N2CCN(c3nc4ccccc4s3)CC2)cc1OC (stereo not given)	-17%	18µM*	-8	?	?	-20%
Cc1cccc(-c2sc(Nc3ccccc3)n[n+]2-c2ccccc2)c1	-12%	?	-15	?	?	-6%
Cc1cc2c(cc1C)NC(CC(=O)Nc1ccccc1)C(=O)N2 (stereo not given)	·	26µM*	·	·	16µM*	·
O=c1c(-c2cccc(Cl)c2)nc2cncnc2n1Cc1ccccc1	·	6%	·	·	?	·
